From PubChem BioAssay (NCI)
Compounds without any hit were thinned out: in the full panel of roughly 79,000, 15% have a hit. The source made the active and inactive calls. No stated cut-off is given here; in the data, active means growth inhibition above about 70%; inactive means the rest.

Assays:
[1] = NCI Yeast Anticancer Drug Screen. Data for the wt1 strain (AID 149);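 further: 0% = growth of vehicle-treated wt1 cultures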; details: S. cerevisiae wt1 strain (SPY 50644) growth inhibition, active compounds read high
Procedure, shortened: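 The wt1 strain was treated with compounds, and growth was compared with vehicle-treated cultures to give inhibition.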

[2] = NCI Yeast Anticancer Drug Screen. Data for the rad50EPP+ strain (AID 151);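 further: 0% = growth of vehicle-treated control cultures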; details: S. cerevisiae rad50 mutant strain, active compounds read high
Procedure, shortened: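 Measured: growth inhibition of rad50EPP+ yeast. Reference: vehicle-treated controls. Screen uses strains with defined genetic alterations in DNA damage repair or cell cycle control.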

[3] = NCI Yeast Anticancer Drug Screen. Data for the mgt1 strain (AID 153); details: S. cerevisiae mgt1 mutant growth inhibition, active compounds read high
Procedure, shortened: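 Compounds were applied to mgt1 mutant yeast, and growth was then compared against vehicle-treated control cultures to give percent inhibition.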

[4] = NCI Yeast Anticancer Drug Screen. Data for the rad50 strain (AID 155);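 further: 0% = growth of vehicle-only cultures of the same strain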; details: S. cerevisiae rad50 strain growth inhibition, active compounds read high
Procedure, shortened: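 Cells are treated with compound, grown, and their growth is then scored against vehicle-only cultures of the same repair-deficient yeast strain.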

[5] = NCI Yeast Anticancer Drug Screen. Data for the mec2-1 strain (AID 157); details: S. cerevisiae mec2-1 strain, active compounds read high
Procedure, shortened: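 Compounds were applied to mec2-1 yeast cells. Their growth was then compared with that of vehicle-treated cultures to give growth inhibition.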

[6] = NCI Yeast Anticancer Drug Screen. Data for the rad14 strain (AID 159);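 further: 0% = growth of vehicle-treated control cultures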; details: S. cerevisiae rad14 strain growth inhibition, active compounds read high
Procedure, shortened: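 Readout: yeast growth inhibition, referenced to vehicle-only cultures. Strain bears a defined alteration in DNA damage repair.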

[7] = NCI Yeast Anticancer Drug Screen. Data for the sgs1 mgt1 strain (AID 161);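 further: 0% = growth of cultures given vehicle only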; details: S. cerevisiae sgs1 mgt1 strain, active compounds read high
Procedure, shortened: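 Yeast cells carrying a defined DNA-repair defect were exposed to test compounds. Growth inhibition was measured relative to vehicle-treated controls.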

[8] = NCI Yeast Anticancer Drug Screen. Data for the CLN2oe strain (AID 163);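 further: 0% = growth of vehicle-only control cultures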; details: S. cerevisiae CLN2oe strain, active compounds read high
Procedure, shortened: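 Cells of an engineered yeast line with disturbed cell-cycle regulation are treated with compound. Inhibition of growth is then calculated relative to the vehicle-treated reference.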

[9] = NCI Yeast Anticancer Drug Screen. Data for the cln2 rad14 strain (AID 165);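 further: 0% = growth equal to vehicle treated cultures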; details: S. cerevisiae cln2 rad14 strain, active compounds read high
Procedure, shortened: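 Strain: cln2 rad14 yeast, altered in cell cycle control and DNA damage repair. Read-out: growth inhibition vs vehicle.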

[10] = NCI Yeast Anticancer Drug Screen. Data for the bub3 strain (AID 167); details: S. cerevisiae bub3 mutant strain, active compounds read high
Procedure, shortened: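 Part of a panel of yeast mutants defective in DNA damage repair or cell cycle regulation. Each strain is grown with compound, and inhibition is calculated relative to solvent-treated cultures.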

[11] = NCI Yeast Anticancer Drug Screen. Data for the wt2 strain (AID 169);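 further: 0% = growth of vehicle-treated yeast cultures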; details: S. cerevisiae wt2 strain growth inhibition, active compounds read high
Procedure, shortened: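 Growth of compound-treated yeast is measured and expressed as inhibition relative to vehicle-only controls.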

[12] = NCI Yeast Anticancer Drug Screen. Data for the mlh1 strain (AID 171);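 further: 0% = growth of vehicle-treated control cultures of the same strain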; details: S. cerevisiae mlh1 strain growth inhibition, active compounds read high
Procedure, shortened: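 Test agents were incubated with yeast bearing a defined DNA damage repair or cell cycle control alteration; values are growth inhibition normalised to vehicle-treated cultures.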

[13] = NCI Yeast Anticancer Drug Screen. Data for the sgs1 strain (AID 173);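 further: 0% = growth of vehicle-only control cultures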; details: S. cerevisiae sgs1 mutant, active compounds read high
Procedure, shortened: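 Strain with an altered DNA repair or cell cycle pathway exposed to compound. Growth then measured. Value = inhibition versus vehicle control.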

[14] = NCI Yeast Anticancer Drug Screen. Data for the mlh1 rad18 strain (AID 175); details: S. cerevisiae mlh1 rad18 strain growth inhibition, active compounds read high
Procedure, shortened: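 A repair-deficient yeast strain is exposed to test compound, and growth is scored relative to vehicle-treated controls.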

[15] = NCI Yeast Anticancer Drug Screen. Data for the rad18 strain (AID 177); details: S. cerevisiae rad18 mutant growth inhibition, active compounds read high
Procedure, shortened: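 DNA-repair-defective yeast; compound treatment; growth inhibition scored against vehicle.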

[16] = at 5.0 µM (retest, dose inferred, filed as 0.5)
[17] = at 50.0 µM (retest, dose inferred, filed as 5.0)

Measured: growth inhibition

CC(=O)CC[N+](C)(C)C
inactive: [1]; at 1.2 µM 0% | [1]; at 3.7 µM 11% | [1]; at 11.0 µM 2% | [1]; at 33.0 µM -5% | [1]; at 100.0 µM 2% | [2]; at 1.2 µM -7% | [2]; at 3.7 µM 4% | [2]; at 11.0 µM -4% | [2]; at 33.0 µM -15% | [2]; at 100.0 µM 7% | [3]; at 1.2 µM -29% | [3]; at 3.7 µM -21% | [3]; at 11.0 µM -17% | [3]; at 33.0 µM -21% | [3]; at 100.0 µM -2% | [4]; at 1.2 µM -14% | [4]; at 3.7 µM -9% | [4]; [16] 31% | [4]; at 11.0 µM -4% | [4]; at 33.0 µM -14% | [4]; at 50.0 µM 0.7% | [4]; at 100.0 µM -13% | [5]; at 1.2 µM 4% | [5]; at 3.7 µM -3% | [5]; [16] 22% | [5]; at 11.0 µM -1% | [5]; at 33.0 µM -7% | [5]; [17] 59% | [5]; at 50.0 µM -22.7% | [5]; at 100.0 µM 4% | [6]; at 1.2 µM 5% | [6]; at 3.7 µM 6% | [6]; at 11.0 µM -5% | [6]; at 33.0 µM 0% | [6]; at 100.0 µM -2% | [7]; [16] 13% | [7]; [17] 51% | [7]; at 50.0 µM -30.9% | [8]; at 1.2 µM 17% | [8]; at 3.7 µM 28% | [8]; at 11.0 µM 31% | [8]; at 33.0 µM 31% | [8]; at 100.0 µM 36% | [9]; [16] 25% | [9]; [17] 30% | [9]; at 50.0 µM -41.7% | [10]; at 1.2 µM 12% | [10]; at 3.7 µM 16% | [10]; [16] 20% | [10]; at 11.0 µM 16% | [10]; at 33.0 µM 13% | [10]; [17] 14% | [10]; at 50.0 µM -24.3% | [10]; at 100.0 µM 27% | [11]; at 1.2 µM -22% | [11]; at 3.7 µM -1% | [11]; at 11.0 µM -25% | [11]; at 33.0 µM -31% | [11]; at 100.0 µM -30% | [12]; at 1.2 µM -13% | [12]; at 3.7 µM -6% | [12]; at 11.0 µM -11% | [12]; at 33.0 µM -9% | [12]; at 100.0 µM -22% | [13]; at 1.2 µM -8% | [13]; at 3.7 µM -12% | [13]; at 11.0 µM 3% | [13]; at 33.0 µM 3% | [13]; at 100.0 µM 23% | [14]; [16] 26% | [14]; at 50.0 µM 41.9% | [15]; at 1.2 µM -20% | [15]; at 3.7 µM -11% | [15]; at 11.0 µM 14% | [15]; at 33.0 µM -2% | [15]; at 100.0 µM -10%
active: [4]; [17] 100% | [14]; [17] 80%
